Experimental data as given in PubChem BioAssay (NCI).
This is part of a sample that, as a whole, favours compounds with a hit. Of some 83,000 tested, about 20% had one in any assay.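 Single-dose data. Exposure time 48 hours. Values below 10 considered active.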 Activity calls are given as the source filed them.

How the values were obtained:
Assay in all cases: NCI-60 one-dose screen, 48 h (100 = growth as untreated, 0 = no growth, -100 = all killed)
Conditions in all cases: 10 µM unless noted
SK-MEL-2 melanoma = test system: SK-MEL-2 melanoma
EKVX NSCLC = test system: EKVX NSCLC
SN12C renal = test system: SN12C renal
UO-31 renal = test system: UO-31 renal
TK-10 renal = test system: TK-10 renal
ACHN renal = test system: ACHN renal
A498 renal = test system: A498 renal
CCRF-CEM leukemia = test system: CCRF-CEM leukemia
MOLT-4 leukemia = test system: MOLT-4 leukemia
SR leukemia = test system: SR leukemia
RPMI-8226 leukemia = test system: RPMI-8226 leukemia
OVCAR-8 ovarian = test system: OVCAR-8 ovarian
OVCAR-5 ovarian = test system: OVCAR-5 ovarian
OVCAR-4 ovarian = test system: OVCAR-4 ovarian
SK-OV-3 ovarian = test system: SK-OV-3 ovarian
IGROV1 ovarian = test system: IGROV1 ovarian
OVCAR-3 ovarian = test system: OVCAR-3 ovarian
HS 578T breast = test system: HS 578T breast
NCI/ADR-RES ovarian = test system: NCI/ADR-RES ovarian
T-47D breast = test system: T-47D breast

Measured: growth

N#C/C(=C/c1ccc(O)c([N+](=O)[O-])c1)c1nc(-c2ccc([N+](=O)[O-])cc2)cs1
inactive: SK-MEL-2 melanoma 16.9% | EKVX NSCLC 26.5% | SN12C renal 36.3% | UO-31 renal 37.6% | TK-10 renal 52.7% | ACHN renal 36.1% | A498 renal 21.3% | CCRF-CEM leukemia 25.5% | MOLT-4 leukemia 25.1% | SR leukemia 47.7% | OVCAR-8 ovarian 48.4% | OVCAR-5 ovarian 108% | OVCAR-4 ovarian 34.1% | SK-OV-3 ovarian 38.9% | IGROV1 ovarian 55.9% | OVCAR-3 ovarian 23.5% | HS 578T breast 44.2% | NCI/ADR-RES ovarian 33.4% | T-47D breast 11.2%
active: RPMI-8226 leukemia 9.81%

Cc1cc(C)n(-c2nc(-c3cccs3)c(C#N)c(=O)[nH]2)n1
inactive: SK-MEL-2 melanoma 97.2% | EKVX NSCLC 95.5% | SN12C renal 95.8% | UO-31 renal 89.1% | TK-10 renal 103% | ACHN renal 108% | A498 renal 93.8% | CCRF-CEM leukemia 103% | MOLT-4 leukemia 87% | SR leukemia 100% | RPMI-8226 leukemia 105% | OVCAR-8 ovarian 102% | OVCAR-5 ovarian 105% | OVCAR-4 ovarian 91.1% | SK-OV-3 ovarian 90.9% | IGROV1 ovarian 108% | OVCAR-3 ovarian 94.7% | HS 578T breast 106% | NCI/ADR-RES ovarian 85.7% | T-47D breast 80.6%

Cc1c(Br)cccc1NC(=O)c1sc2nc3c(cc2c1N)CN(Cc1ccccc1)CC3
active: A498 renal -8.85% | CCRF-CEM leukemia 3.86% | SR leukemia 9.33% | RPMI-8226 leukemia 4.4% | OVCAR-3 ovarian -7.95%
inactive: SK-MEL-2 melanoma 25.5% | EKVX NSCLC 34.3% | SN12C renal 28.1% | UO-31 renal 48.2% | TK-10 renal 49.8% | ACHN renal 39.6% | MOLT-4 leukemia 10.3% | OVCAR-8 ovarian 14.1% | OVCAR-5 ovarian 36.7% | OVCAR-4 ovarian 28.1% | SK-OV-3 ovarian 22.8% | IGROV1 ovarian 39.3% | HS 578T breast 11.3% | NCI/ADR-RES ovarian 24.2% | T-47D breast 43%

O=c1c2ccccc2oc2ccc(OCCCCCN3CCCCCC3)cc12
inactive: SK-MEL-2 melanoma 99.4% | EKVX NSCLC 90.4% | SN12C renal 69.4% | UO-31 renal 68.1% | TK-10 renal 72.2% | ACHN renal 103% | A498 renal 82.7% | CCRF-CEM leukemia 82.5% | MOLT-4 leukemia 46.7% | SR leukemia 46.9% | RPMI-8226 leukemia 57.3% | OVCAR-8 ovarian 75.5% | OVCAR-5 ovarian 92% | OVCAR-4 ovarian 73.1% | SK-OV-3 ovarian 93.5% | IGROV1 ovarian 77.2% | OVCAR-3 ovarian 87.1% | HS 578T breast 88.8% | NCI/ADR-RES ovarian 77.8% | T-47D breast 58.8%

C=C1C(=O)O[C@H]2[C@H]1CC/C(COC(=O)c1cccnc1N)=C\CC[C@@]1(C)O[C@@H]21
inactive: SK-MEL-2 melanoma 39.1% | EKVX NSCLC 34.1% | SN12C renal 10.4% | UO-31 renal 13.3% | A498 renal 33.8% | OVCAR-8 ovarian 14.9% | OVCAR-5 ovarian 36.1% | OVCAR-4 ovarian 54.7% | SK-OV-3 ovarian 71.3% | IGROV1 ovarian 13.8% | HS 578T breast 28.9% | NCI/ADR-RES ovarian 31.9% | T-47D breast 50.7%
active: TK-10 renal -6.51% | ACHN renal -3.75% | CCRF-CEM leukemia -3.91% | MOLT-4 leukemia 8.57% | SR leukemia 2.93% | RPMI-8226 leukemia -19.2% | OVCAR-3 ovarian -4.59%

Cn1cc(-c2ccc3c(c2)ncn3-c2ccc(CC(=O)Nc3cc(C(C)(C)C)on3)cc2)cn1
inactive: SK-MEL-2 melanoma 23.4% | EKVX NSCLC 20.5% | SN12C renal 13.1% | CCRF-CEM leukemia 57.7% | MOLT-4 leukemia 27.4% | SR leukemia 18.8% | RPMI-8226 leukemia 76.8% | OVCAR-8 ovarian 41.4% | OVCAR-5 ovarian 22.8% | OVCAR-4 ovarian 12.3% | OVCAR-3 ovarian 32.4% | NCI/ADR-RES ovarian 38.7% | T-47D breast 35.5%
active: UO-31 renal 3.88% | TK-10 renal -8.53% | ACHN renal 6.24% | A498 renal -47.1% | SK-OV-3 ovarian 7.18% | IGROV1 ovarian -27.7% | HS 578T breast -7.52%

COc1cc(NCC(=O)Nc2cc(Nc3cccc(C(F)(F)F)c3)ncn2)c(Cl)c(OC)c1Cl
inactive: SK-MEL-2 melanoma 89.5% | EKVX NSCLC 90.6% | SN12C renal 101% | UO-31 renal 64.2% | TK-10 renal 101% | ACHN renal 95.7% | A498 renal 71.5% | CCRF-CEM leukemia 72.5% | MOLT-4 leukemia 76.2% | SR leukemia 72.2% | RPMI-8226 leukemia 83.5% | OVCAR-8 ovarian 94.1% | OVCAR-5 ovarian 98.2% | OVCAR-4 ovarian 99.2% | SK-OV-3 ovarian 93.6% | IGROV1 ovarian 95.3% | OVCAR-3 ovarian 95.5% | HS 578T breast 82.2% | NCI/ADR-RES ovarian 96.3% | T-47D breast 81.2%

O=C(Nc1nc(-c2ccccc2)cs1)c1cc(-c2ccc(Br)cc2)nc2ccccc12
inactive: SK-MEL-2 melanoma 67% | EKVX NSCLC 41.2% | SN12C renal 54.9% | UO-31 renal 17.2% | TK-10 renal 63.2% | ACHN renal 55.4% | CCRF-CEM leukemia 20.9% | MOLT-4 leukemia 24% | SR leukemia 19.5% | RPMI-8226 leukemia 39.9% | OVCAR-8 ovarian 57.1% | OVCAR-5 ovarian 81.7% | OVCAR-4 ovarian 57.6% | SK-OV-3 ovarian 51.6% | IGROV1 ovarian 59.4% | OVCAR-3 ovarian 63.4% | HS 578T breast 62.1% | NCI/ADR-RES ovarian 58.5% | T-47D breast 21.7%
active: A498 renal -55.9%

COC(=O)c1ccc2c(c1)n(Cc1ccc3ccccc3c1)c[n+]2Cc1ccc2ccccc2c1
inactive: EKVX NSCLC 71% | SN12C renal 38.4% | UO-31 renal 83.6% | TK-10 renal 49.1% | ACHN renal 99% | A498 renal 80.5% | CCRF-CEM leukemia 27.5% | MOLT-4 leukemia 29.2% | OVCAR-8 ovarian 52.9% | OVCAR-5 ovarian 55.6% | OVCAR-4 ovarian 35.5% | SK-OV-3 ovarian 75.5% | OVCAR-3 ovarian 15.6% | HS 578T breast 67.6% | NCI/ADR-RES ovarian 101%
active: SK-MEL-2 melanoma 5.59% | SR leukemia -37.1% | RPMI-8226 leukemia -5.06% | IGROV1 ovarian 4.97% | T-47D breast 0.0638%

O=C(Nc1ccc2ncnc(Nc3ccc(F)c(Cl)c3)c2c1)c1ccccc1
inactive: SK-MEL-2 melanoma 87.5% | EKVX NSCLC 61.2% | SN12C renal 71.2% | UO-31 renal 63.3% | TK-10 renal 36.8% | ACHN renal 37% | A498 renal 67.6% | CCRF-CEM leukemia 98.6% | MOLT-4 leukemia 63.4% | SR leukemia 66.7% | RPMI-8226 leukemia 66.9% | OVCAR-8 ovarian 79.1% | OVCAR-5 ovarian 83.9% | SK-OV-3 ovarian 45.1% | IGROV1 ovarian 28.5% | OVCAR-3 ovarian 32.5% | HS 578T breast 82.8% | NCI/ADR-RES ovarian 65.9% | T-47D breast 45.3%
active: OVCAR-4 ovarian -39.8%

Cc1ccccc1NC(=O)c1sc2nc(C)c(C(C)O)cc2c1N (stereo not given)
inactive: SK-MEL-2 melanoma 34.4% | EKVX NSCLC 75.7% | SN12C renal 51.3% | UO-31 renal 69.6% | TK-10 renal 51.5% | ACHN renal 78.3% | A498 renal 47.9% | CCRF-CEM leukemia 45.7% | MOLT-4 leukemia 32.6% | RPMI-8226 leukemia 64.1% | OVCAR-8 ovarian 58.1% | OVCAR-5 ovarian 87.8% | OVCAR-4 ovarian 92.9% | SK-OV-3 ovarian 47.5% | IGROV1 ovarian 57.6% | OVCAR-3 ovarian 27.8% | HS 578T breast 53.3% | NCI/ADR-RES ovarian 29.4% | T-47D breast 54%
active: SR leukemia 4.46%

C=C1C(=O)O[C@H]2[C@H]1CC/C(COC(=O)NCC(=O)Nc1ccc(OC)c(C(N)=O)c1O)=C\CC[C@@]1(C)O[C@@H]21
inactive: SK-MEL-2 melanoma 77.5% | EKVX NSCLC 85.1% | SN12C renal 37.9% | UO-31 renal 82.7% | TK-10 renal 47.2% | ACHN renal 75.3% | A498 renal 86.4% | MOLT-4 leukemia 41.8% | SR leukemia 12.6% | OVCAR-8 ovarian 75.3% | OVCAR-5 ovarian 102% | OVCAR-4 ovarian 68.3% | SK-OV-3 ovarian 100% | IGROV1 ovarian 21.6% | OVCAR-3 ovarian 25.7% | HS 578T breast 89.3% | NCI/ADR-RES ovarian 104% | T-47D breast 34.4%
active: CCRF-CEM leukemia -15.8% | RPMI-8226 leukemia 2.96%

C=C1C(=O)O[C@H]2[C@H]1CC/C(C=Nc1c(N)cc(C(F)(F)F)cc1Br)=C\CC[C@@]1(C)O[C@@H]21
inactive: EKVX NSCLC 18.1% | A498 renal 55.2% | OVCAR-5 ovarian 42.8% | OVCAR-4 ovarian 55.3% | SK-OV-3 ovarian 83.1%
active: SK-MEL-2 melanoma -31.6% | SN12C renal -21.8% | UO-31 renal -71.5% | TK-10 renal -27.3% | ACHN renal -44.6% | CCRF-CEM leukemia 2.83% | MOLT-4 leukemia -2.99% | SR leukemia -4.04% | RPMI-8226 leukemia -23.4% | OVCAR-8 ovarian -8.6% | IGROV1 ovarian -9.71% | OVCAR-3 ovarian -91.9% | HS 578T breast 6.58% | NCI/ADR-RES ovarian 9.14% | T-47D breast -16.3%

COc1cc(NC(=O)c2cc(O)c(C/C=C(\C)CCC=C(C)C)c(O)c2)cc2c1O[C@]1(C)CC[C@@H](O)C(C)(C)[C@H]1C2
active: SK-MEL-2 melanoma -5.49% | UO-31 renal -21.5% | ACHN renal 4.47% | A498 renal -29.2% | CCRF-CEM leukemia 6.24% | MOLT-4 leukemia 0.564% | SR leukemia -1.71% | RPMI-8226 leukemia -30% | OVCAR-3 ovarian -12.1%
inactive: EKVX NSCLC 26.1% | SN12C renal 20.5% | TK-10 renal 56.1% | OVCAR-8 ovarian 23.5% | OVCAR-5 ovarian 44.9% | OVCAR-4 ovarian 29.6% | SK-OV-3 ovarian 26.9% | IGROV1 ovarian 20% | HS 578T breast 18.4% | NCI/ADR-RES ovarian 65% | T-47D breast 18%

O=C(O)c1cc(N=Nc2ccc(-c3ccc(N=Nc4c(S(=O)(=O)O)cc5ccc(Nc6ccccc6)cc5c4O)cc3)cc2)ccc1O
inactive: SK-MEL-2 melanoma 93.8% | EKVX NSCLC 101% | SN12C renal 98.7% | UO-31 renal 81.3% | TK-10 renal 106% | ACHN renal 102% | A498 renal 99.4% | CCRF-CEM leukemia 101% | MOLT-4 leukemia 97.9% | SR leukemia 105% | RPMI-8226 leukemia 104% | OVCAR-8 ovarian 107% | OVCAR-5 ovarian 109% | OVCAR-4 ovarian 102% | SK-OV-3 ovarian 98.4% | IGROV1 ovarian 100% | OVCAR-3 ovarian 103% | HS 578T breast 106% | NCI/ADR-RES ovarian 104% | T-47D breast 89.1%
